From PubChem BioAssay (NCI)
About 83,000 compounds went through this panel and 20% of them were active in at least one assay; those are over-represented in the sample as a whole.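 Cells were grown in 96-well plates and exposed to the test compound at a single concentration for 48 hours; results are reported as percent growth, with values below 10 considered active.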 Active and inactive are the calls of the source.

The molecules below were run on HL-60(TB) leukemia (assay: NCI-60 one-dose screen, 48 h (100 = growth as untreated, 0 = no growth, -100 = all killed)). Conditions: 10 µM unless noted.

Q: For `C#CCOc1cc(N(CC)CC)ccc1C(C(=O)NC(C)(C)C)N(C(=O)C1CCc2cc(F)ccc2O1)c1ccc(F)c(Cl)c1` (configuration not stated), which growth is on record?
A: Its growth is 27.2% (inactive).

Q: Which growth does the source give for `COc1ccc2[nH]cc(-c3nc(N)nnc3-c3cn(C)c4ncccc34)c2c1` here?
A: Its growth is 15.1% (inactive).

Q: For `Cc1ccc(C(=O)NNC(=O)CSc2nc3ccccc3c(=O)[nH]2)cc1`, which growth is on record?
A: Its growth is 93.3% (inactive).

Q: With `CC12CC[C@@H]3[C@]4(C)COC(c5cn[nH]c5-c5ccc(Cl)cc5)O[C@@H]4CC[C@@]3(C)[C@@H]1CC(C1=CCOC1=O)O2` (some centres not stated) as the molecule, how does the growth read?
A: Its growth is 3.37% (active).

Q: For `O=C(c1ccccc1)n1ccc(-c2cc3cc(Br)ccc3oc2=O)n1`, which growth is on record?
A: Its growth is -13.5% (active).

Q: `N#Cc1c(NC(=O)c2cccc(C(F)(F)F)c2)sc2c1CCC(O)=C2` was tested. Which growth did it give?
A: Its growth is 30% (inactive).

Q: With `N#C/C(=C1/C(=O)Nc2ccccc21)c1nnc(NC(=O)c2ccc(-n3c(=O)[nH]c4ccccc4c3=O)cc2)s1` as the molecule, how does the growth read?
A: Its growth is 7.15% (active).

Q: `COc1ccc(NC(=O)Cn2c(/C=C/c3ccc(N(C)C)cc3)nc3ccccc3c2=O)cc1` was tested. Which growth did it give?
A: The growth was 82.2% (inactive).

Q: Which growth does the source give for `COc1cc(C2CC(c3ccc(Cl)cc3)=Nc3c(N)nc(N)nc3N2)ccc1Oc1nc(Nc2ccc(F)cc2)nc(N(C)C)n1` (configuration not stated) here?
A: The growth was 16.3% (inactive).

Q: How did the growth turn out when `O=C(O)c1ccc(-c2ccc(/C=N/NC(=O)c3[nH]c4ccc(Br)cc4c3-c3ccccc3)o2)cc1` was run?
A: The growth was -18.5% (active).

Q: Which growth does the source give for `CCCCNc1ccc2c3c(cccc13)C(=O)N(NCC(O)COc1ccc3c(C)cc(=O)oc3c1)C2=O` (configuration not stated) here?
A: Its growth is 100% (inactive).

Q: With `Cn1cc(/C=N/Nc2cccc(Cl)n2)c2ccccc21` as the molecule, how does the growth read?
A: The growth was 56.6% (inactive).
